From ChEMBL document CHEMBL4513216, “Probing the Open Global Health Chemical Diversity Library for Multistage-Active Starting Points for Next-Generation Antimalarials” (ACS Infect Dis, 2020) come the findings set out here.

About 8,600 (12%) of roughly 69,000 compounds showed an effect of 50% or more. Only a selection was taken, and strong results are over-represented in it overall.

This assay relates to Plasmodium berghei. The assay can be described thus: Screen against P. berghei liver stage (PbLuc), transformed with Luciferase, at 10uM. The class given is functional, HepG2. Particulars: tested at 10 uM.
Consider `CCOCc1nc2c(c(N3CCCn4nc(C)cc4C3)n1)CCNCC2`, for which the INHIBITION came out at 34.9%. Turning to `COC1COC2(CCN(C(=O)c3cocn3)CC2)C1` (stereo unspecified), the INHIBITION is listed as 39.4%. As for `COc1ccc(CNC(C)c2cccc(Br)c2)c(OC)c1OC` (stereo unspecified), the figure is 70.5%; as for `CS(=O)(=O)Cc1nc(CN2CCOc3ccccc3C2)cs1`, 7.31%. For the compound `Cc1ccc(C(=O)N(C)CCCc2cnn(C)c2)cc1N1CCNC1=O`, the INHIBITION turned out to be 58.8%.

For `COCC1CC2(CCN(C(=O)c3cnc4ccccc4c3)CC2)CO1` (stereo unspecified), the INHIBITION was determined as 42.1%. On to `CN1CCc2[nH]nc(C(=O)N3CCC4(CN(C)C(=O)O4)C3)c2C1` (stereo unspecified), for which the INHIBITION is given as 48.9%. Take `O=C([C@@H]1CN(Cc2nccs2)C[C@H]2OCC[C@H]21)N1CCOCC1`: the INHIBITION turned out to be 14%.

Take `COc1cccc(Cn2ncnc2CCC(C)N2CCN(C)CC2)c1` (stereo unspecified): the INHIBITION is reported as 72%.

On to `CC(=O)N(Cc1ncc(C)o1)C1CCN(Cc2ccccc2F)C1` (stereo unspecified), for which the INHIBITION came to -19.9%.

Consider `COCCN1CC2(CCOCC2)c2cc(NC(=O)C3CC=CC3)ccc21`, for which the INHIBITION was 76.5%. To `Cc1ccc(F)c2c1CCCN2CC(=O)NC1CCS(=O)(=O)C1` (stereo unspecified) belongs 45%.

With `CNC(=O)Cc1ccccc1NC(=O)N[C@H]1c2ccccc2C[C@H]1O`, the INHIBITION is recorded as 54.5%. For the compound `COC(=O)c1sccc1NC(=O)C1CCCN1C(=O)c1ccco1` (stereo unspecified), the INHIBITION stood at -62.2%. For the compound `O=C(N[C@@H]1CN[C@@H]2CCCO[C@@H]21)c1cscn1`, the INHIBITION is 11.4%. To `Nc1nc(Sc2cccs2)cc(N2CC[C@H](CO)[C@H](O)C2)n1` belongs -28%. As for `NC(=O)c1cnn2c1NCC(CNCCc1cccs1)C2` (stereo unspecified), the figure is 21.75%; as for `O=C1N(Cc2cccc(F)c2F)CCCC1(O)CNCc1ccccc1` (stereo unspecified), 40.4%; as for `CCOCc1cnc2n1CCN(Cc1nc(C)cs1)C2C` (stereo unspecified), 41%. To `CCC(=O)N1CCN(C(=O)CCn2cc(Cl)cn2)[C@H]2CS(=O)(=O)C[C@H]21` belongs 35.8%; to `CC(C)c1ncc2c(n1)CN(Cc1cccc(C(N)=O)c1)CC2`, -34%. For `O=C(Cc1csc(-c2ccsc2)n1)N1CCN(c2cnccn2)CC1`, the INHIBITION was -40.2%. To `COc1ccc(CNC2CCN(CCc3ccncc3)CC2)cc1O` belongs -4.86%; to `CCN(Cc1nonc1C)C(=O)Cn1nc(C(F)(F)F)cc1C1CC1`, 28.89%.

Turning to `CNS(=O)(=O)c1ccc(C(=O)N2CCCC2c2ccccc2C)o1` (stereo unspecified), the INHIBITION is recorded as 7.27%. As for `O=C(c1cc2c(s1)CCN2C(=O)C1CC1)N1CCCC1`, the INHIBITION was found to be 23.3%. Take `CC(C)c1cc(N2CCC(N)CC2)n2nccc2n1`: the INHIBITION is recorded as -6.53%. To `CN1C[C@@H](COCC2CC2)[C@H]2CCN(Cc3ccco3)CC[C@H]2C1=O` belongs 46.7%; to `Cc1cc(C(F)(F)F)nc(CNC(=O)CCC2CCCCN2C)n1` (stereo unspecified), 38.7%; to `CCc1nccn1C1CCCN(C(=O)c2cnn(C)c2C2CC2)C1` (stereo unspecified), 44.8%. As for `O=C(COc1ccccc1F)N1CCCCC1c1ccn2ccnc2n1` (stereo unspecified), the figure is 63.4%; as for `COCC(=O)NCC[C@H]1CC(C)(C)Oc2ccccc21`, 57.5%. To `CCC(=O)NC1CCCN(c2cncc(OCc3ccccc3)n2)C1` (stereo unspecified) belongs 1.56%.

In the case of `COC(=O)CCn1ccc(=O)c2ccc(OC)cc21`, the INHIBITION turned out to be -7.53%. To `O=S(=O)(c1ccccc1)N1CCC2(CCCN2Cc2cccc(F)c2)C1` (stereo unspecified) belongs 78.8%. In the case of `Cc1cc(C)n(C2CCCN(C(=O)Cc3cn4ccsc4n3)C2)n1` (stereo unspecified), the INHIBITION was determined as -15.52%. For `Cc1ccc(NC(=O)c2nc3c(s2)CCCN3C(=O)C2CC2)cn1`, the INHIBITION came to -0.804%. As for `COCCN1CC[C@H]2OCC[C@@H](C(=O)N3CCCO3)[C@H]2C1`, the figure is 1.9%. To `CNC(=O)[C@H]1C[C@H]2CN(C(=O)NC(C)C)C[C@@H]1O2` belongs 57.5%; to `CN(C)C(=O)N[C@@H]1CN(C2CCOCC2)[C@@H]2CCCO[C@@H]21`, 20.1%. For the compound `CCc1nc(CN2CCCN(C(=O)CCc3ccco3)CC2)cs1`, the INHIBITION was 73.1%.

As to `Cc1c[nH]nc1C1CCN(C(=O)CC2CCCC2)C1` (stereo unspecified), the INHIBITION was -136%.

Turning to `COC(=O)c1ccc(N2CCN(C(=O)C3CC3)C(C)C2)cc1` (stereo unspecified), the INHIBITION was found to be 31.6%. As for `COCCN(C)C[C@@H]1CN(C(=O)c2cccc(Cl)c2)C[C@@H]1CO`, the figure is 10.7%; as for `CO[C@@H]1CCN(Cc2ccoc2)C[C@@H]1Cc1ccccc1`, 51.4%. Turning to `CN1CCN(Cc2cn3c(n2)CN(Cc2cccnc2)CC3)CC1`, the INHIBITION was 30.7%. Consider `Cc1nc(Nc2ccc(Cl)cn2)sc1C(=O)NCCCN1CCCCC1`, for which the INHIBITION is given as 52.3%.

`CCN(CC)CCN1CCO[C@H]2[C@@H](OCc3ccncc3)CC[C@@H]21`: the INHIBITION worked out at 29%.

On to `CCn1ncc2c1C(COCC1CC1)CN(c1ccncn1)C2` (stereo unspecified), for which the INHIBITION is -15.1%. Regarding `CC1(C)CN(C(=O)CC2CCC2)C[C@]1(C)O`, the INHIBITION is 47.4%. To `COc1ccc(OC)c(C(C)NS(=O)(=O)c2cnn(C)c2)c1` (stereo unspecified) belongs 11.2%; to `COc1cccc(-c2cc(NCc3cscn3)n(C)n2)c1`, -40.5%. To `CCCC(=O)N1CCC(C(=O)NCCNc2ncccn2)CC1` belongs 21.6%. Turning to `Cc1cnn(CC2CCCN2C(=O)c2ccc(F)c(F)c2)c1` (stereo unspecified), the INHIBITION is reported as -63.3%.

On to `COc1cccc2ccn(CCC(=O)N3CCCC(C(=O)O)C3)c12` (stereo unspecified), for which the INHIBITION is -19.7%.

Consider `CC(C)N1CCC(CC(=O)NC(C(=O)O)c2cccc(F)c2)CC1` (stereo unspecified), for which the INHIBITION is listed as 36.7%.

`Cc1cc(NCCn2cccn2)n2ncnc2n1`: the INHIBITION is given as -38.8%. Regarding `c1cncc(N2CCCC3(CN(Cc4cccs4)CCO3)C2)c1` (stereo unspecified), the INHIBITION is 63.7%. To `CCN(Cc1ccccc1)C(=O)CN1CCOC(Cn2cncn2)C1` (stereo unspecified) belongs -122%.

Take `Cc1cc(Br)c(O)c(-c2nc(N3CCOCC3)sc2C)c1`: the INHIBITION was 33.7%. To `O=C(O)c1ccn(COc2c(Cl)cccc2Cl)n1` belongs 0.207%; to `CC(C)c1nccn1-c1cccc(C2CCCN(C3CCCC3)C2)n1` (stereo unspecified), 35.3%.

As to `Cc1ccc(-c2ccnc(N3CCC4(CCO4)CC3)n2)c(C)n1`, the INHIBITION is 36.5%.

Regarding `CCS(=O)(=O)N1CCC2(CC1)CC(CC(=O)NC1CC1)c1ccccc12` (stereo unspecified), the INHIBITION is -5.22%. To `COCCN1CCn2cc(CNC(=O)c3cnn(C)c3)nc2C1` belongs 16.8%.

With `c1ccc(OCCNc2ncnc3sc4c(c23)CCNC4)cc1`, the INHIBITION amounted to 92.1%. As to `CN(CCc1ccccn1)c1cnn(C)c(=O)c1Br`, the INHIBITION is reported as -18.9%. As to `CC(C)c1nc(CN(C)Cc2ccc(F)cc2)cs1`, the INHIBITION is 20.4%. With `CCC(=O)N1CCC2(COCc3cnc(N4CCOCC4)nc32)C1` (stereo unspecified), the INHIBITION was found to be 57.9%. As for `Cc1nc(C)n(CC2CCCCN2Cc2nc(-c3ccco3)no2)n1` (stereo unspecified), the figure is -12.915%. On to `O=C(c1ccc(S(=O)(=O)NCC(F)F)cc1)N1CC[C@H]2CNC[C@H]21`, for which the INHIBITION is given as 43.7%.
